# Assay results reported in the supplement of paper PMC8728848.
# About 410 targets per protein were measured; listed, in parts, are those with the strongest signals and a random draw of the rest.
# How the values were obtained:
# Assay in all cases: glycan array binding signal (z-score within array); higher = stronger binding
# Conditions in all cases: glycan notation: IUPAC condensed, linker removed
# [1] = tested on: GlcNAc(b1-2)[GlcNAc(b1-6)]Man(a1-6)[GlcNAc(b1-2)Man(a1-3)]Man(b1-4)GlcNAc(b1-4)[Fuc(a1-6)]GlcNAc
# How it was run: (§1)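 The binding signal is a Z-score computed within each array. Data were drawn from 3228 arrays in the Consortium for Functional Glycomics database, restricted to those with a known protein sequence. Scores were averaged over arrays of the same protein sequence at different concentrations or buffers, and over linkers, and negative values can be taken as non-binding.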
# [2] = tested on: GlcNAc(b1-3)Gal(b1-4)GlcNAc(b1-2)[GlcNAc(b1-3)Gal(b1-4)GlcNAc(b1-6)]Man(a1-6)[GlcNAc(b1-3)Gal(b1-4)GlcNAc(b1-2)Man(a1-3)]Man(b1-4)GlcNAc(b1-4)GlcNAc
# How it was run: as §1
# [3] = tested on: GlcNAc(b1-3)Gal(b1-4)GlcNAc(b1-3)Gal(b1-4)GlcNAc(b1-2)[GlcNAc(b1-3)Gal(b1-4)GlcNAc(b1-3)Gal(b1-4)GlcNAc(b1-6)]Man(a1-6)[GlcNAc(b1-3)Gal(b1-4)GlcNAc(b1-3)Gal(b1-4)GlcNAc(b1-2)Man(a1-3)]Man(b1-4)GlcNAc(b1-4)[Fuc(a1-6)]GlcNAc
# How it was run: as §1
# [4] = tested on: GlcNAc(b1-3)Gal(b1-4)GlcNAc(b1-3)Gal(b1-4)GlcNAc(b1-3)Gal(b1-4)GlcNAc(b1-2)Man(a1-3)[GlcNAc(b1-3)Gal(b1-4)GlcNAc(b1-3)Gal(b1-4)GlcNAc(b1-3)Gal(b1-4)GlcNAc(b1-2)Man(a1-6)]Man(b1-4)GlcNAc(b1-4)GlcNAc
# How it was run: as §1
# [5] = tested on: GlcNAc(b1-3)Gal(b1-4)GlcNAc(b1-3)Gal(b1-4)GlcNAc(b1-3)Gal(b1-4)GlcNAc(b1-2)[GlcNAc(b1-3)Gal(b1-4)GlcNAc(b1-3)Gal(b1-4)GlcNAc(b1-3)Gal(b1-4)GlcNAc(b1-6)]Man(a1-6)[GlcNAc(b1-3)Gal(b1-4)GlcNAc(b1-3)Gal(b1-4)GlcNAc(b1-3)Gal(b1-4)GlcNAc(b1-2)Man(a1-3)]Man(b1-4)GlcNAc(b1-4)[Fuc(a1-6)]GlcNAc
# How it was run: as §1
# [6] = tested on: GlcNAc(b1-3)Gal(b1-4)GlcNAc(b1-3)Gal(b1-4)GlcNAc(b1-3)Gal(b1-4)GlcNAc(b1-3)Gal(b1-4)GlcNAc(b1-2)Man(a1-3)[GlcNAc(b1-3)Gal(b1-4)GlcNAc(b1-3)Gal(b1-4)GlcNAc(b1-3)Gal(b1-4)GlcNAc(b1-3)Gal(b1-4)GlcNAc(b1-2)Man(a1-6)]Man(b1-4)GlcNAc(b1-4)GlcNAc
# How it was run: as §1
# [7] = tested on: GlcNAc(b1-3)Gal(b1-4)GlcNAc(b1-3)Gal(b1-4)GlcNAc(b1-3)Gal(b1-4)GlcNAc(b1-3)Gal(b1-4)GlcNAc(b1-2)[GlcNAc(b1-3)Gal(b1-4)GlcNAc(b1-3)Gal(b1-4)GlcNAc(b1-3)Gal(b1-4)GlcNAc(b1-3)Gal(b1-4)GlcNAc(b1-6)]Man(a1-6)[GlcNAc(b1-3)Gal(b1-4)GlcNAc(b1-3)Gal(b1-4)GlcNAc(b1-3)Gal(b1-4)GlcNAc(b1-3)Gal(b1-4)GlcNAc(b1-2)Man(a1-3)]Man(b1-4)GlcNAc(b1-4)[Fuc(a1-6)]GlcNAc
# How it was run: as §1
# [8] = tested on: GlcNAc(b1-3)Gal(b1-4)GlcNAc
# How it was run: as §1
# Kdn(a2-3)Gal(b1-3)GlcNAc = tested on: Kdn(a2-3)Gal(b1-3)GlcNAc
# How it was run: as §1
# [9] = tested on: GlcNAc(b1-2)[GlcNAc(b1-6)]Man(a1-6)[GlcNAc(b1-2)Man(a1-3)]Man(b1-4)GlcNAc(b1-4)GlcNAc
# How it was run: as §1
# [10] = tested on: GlcNAc(b1-3)[GlcNAc(b1-6)]GalNAc
# How it was run: as §1
# [11] = tested on: GlcNAc(b1-4)GlcNAc(b1-4)GlcNAc(b1-4)GlcNAc(b1-4)GlcNAc
# How it was run: as §1
# [12] = tested on: GlcNAc(b1-3)[GlcNAc(b1-6)]Gal(b1-4)GlcNAc
# How it was run: as §1
# GlcNAc(b1-6)GalNAc = tested on: GlcNAc(b1-6)GalNAc
# How it was run: as §1
# GlcNAc(b1-4)GlcNAc = tested on: GlcNAc(b1-4)GlcNAc
# How it was run: as §1
# GlcNAc(b1-3)Gal(b1-4)Glc = tested on: GlcNAc(b1-3)Gal(b1-4)Glc
# How it was run: as §1
# GlcNAc(b1-3)GalNAc = tested on: GlcNAc(b1-3)GalNAc
# How it was run: as §1
# [13] = tested on: GlcNAc(b1-3)Gal(b1-4)GlcNAc(b1-3)Gal(b1-4)GlcNAc(b1-2)Man(a1-3)[GlcNAc(b1-3)Gal(b1-4)GlcNAc(b1-3)Gal(b1-4)GlcNAc(b1-2)Man(a1-6)]Man(b1-4)GlcNAc(b1-4)GlcNAc
# How it was run: as §1
# [14] = tested on: GlcNAc(b1-3)Gal(b1-4)GlcNAc(b1-6)[GlcNAc(b1-3)Gal(b1-3)]GalNAc
# How it was run: as §1
# [15] = tested on: GlcNAc(b1-4)Gal(b1-4)GlcNAc
# How it was run: as §1
substance,measurement,setting,value
AgI/IIC123-GFP (Streptococcus mutans),glycan array binding signal (z-score),[1],-0.127
same,glycan array binding signal (z-score),[2],0.224
same,glycan array binding signal (z-score),[3],5.15
same,glycan array binding signal (z-score),[4],3.88
same,glycan array binding signal (z-score),[5],9
same,glycan array binding signal (z-score),[6],-0.201
same,glycan array binding signal (z-score),[7],7.4
same,glycan array binding signal (z-score),[8],-0.479
same,glycan array binding signal (z-score),Kdn(a2-3)Gal(b1-3)GlcNAc,-0.106
Actinohivin (Actinomycete K97),glycan array binding signal (z-score),[3],0.545
"SiiE (Salmonella typhimurium), A0A0H3NVH0",glycan array binding signal (z-score),[9],3.14
"BambL (Burhholderia ambifaria), Q0B4G1",glycan array binding signal (z-score),[10],-0.313
same,glycan array binding signal (z-score),[11],-0.314
"GspB (Streptococcus gordonii), Q939N5",glycan array binding signal (z-score),[12],-0.418
same,glycan array binding signal (z-score),GlcNAc(b1-6)GalNAc,-0.73
AgI/II Vhelical-GFP (Streptococcus mutans),glycan array binding signal (z-score),[4],0.722
"SpGH101 (Streptococcus pneumoniae), Q8DR60",glycan array binding signal (z-score),GlcNAc(b1-4)GlcNAc,-0.14
Epa22,glycan array binding signal (z-score),GlcNAc(b1-3)Gal(b1-4)Glc,-0.695
same,glycan array binding signal (z-score),GlcNAc(b1-3)GalNAc,-0.435
"Wza (Escherichia coli), P0A930",glycan array binding signal (z-score),[9],0.119
same,glycan array binding signal (z-score),[12],3.12
LcI (Legionella pneumophila),glycan array binding signal (z-score),[13],3.83
same,glycan array binding signal (z-score),[14],-0.064
same,glycan array binding signal (z-score),[15],4
